Where “and” joins values, the source holds several entries; their conditions need not be identical. Identical values can stand only once. About 2,000 (36%) of roughly 5,500 compounds were called active. Inconclusive results (about 18%) are left out. Cut-off read from the data, not from the text of the source: active = normalized growth mostly below about 0.91 (no sharp cut-off); inconclusive = no clear call, values can overlap the other calls; inactive = mostly above about 0.92. The list shows a part of the results.
Assay: chemical genetic growth profiling, strain panel (AID 1159580);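 note: tested at 20 µM; growth read once vehicle control cultures reached saturation at 30 °C; 1 = growth at the plate median or of vehicle wells; lower values mean less growth of the strain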
Settings: S. cerevisiae deletion strains, growth OD

Measured: normalized growth

CC(C)NC[C@H](O)COc1cccc2ccccc12
inactive: locus YAL021C, strain ccr4, active compounds read low 0.985 | locus YAL026C, strain drs2, active compounds read low 1 | locus YAL030W, strain snc1, active compounds read low 0.986 | locus YBL061C, strain skt5, active compounds read low 0.984 | locus YBR009C, strain hhf1, active compounds read low 0.98 | locus YBR021W, strain FUR4, active compounds read low 0.997 | locus YBR023C, strain chs3, active compounds read low 0.99 | locus YBR171W, strain sec66, active compounds read low 0.989 | locus YBR229C, strain ROT2, active compounds read low 1.01 | locus YBR231C, strain swc5, active compounds read low 0.989 | locus YBR279W, strain paf1, active compounds read low 0.99 | locus YCL011C, strain gbp2, active compounds read low 0.993 | locus YCL016C, strain dcc1, active compounds read low 0.991 | locus YCL029C, strain bik1, active compounds read low 1.02 | locus YCL061C, strain MRC1, active compounds read low 0.994 | locus YCL069W, strain vba3, active compounds read low 0.993 | locus YCR088W, strain abp1, active compounds read low 0.991 | locus YDL005C, strain med2, active compounds read low 0.981 | locus YDL035C, strain GPR1, active compounds read low 0.993 | locus YDL040C, strain nat1, active compounds read low 0.992 | locus YDL074C, strain BRE1, active compounds read low 1.02 | locus YDL101C, strain DUN1, active compounds read low 1.01 | locus YDL134C, strain PPH21, active compounds read low 0.979 | locus YDL185W, strain tfp1, active compounds read low 1.03 | locus YDL192W, strain arf1, active compounds read low 1.02 | locus YDR001C, strain nth1, active compounds read low 0.991 | locus YDR069C, strain doa4, active compounds read low 1 | locus YDR101C, strain arx1, active compounds read low 1 | locus YDR137W, strain rgp1, active compounds read low 1 | locus YDR159W, strain sac3, active compounds read low 0.976 | locus YDR162C, strain NBP2, active compounds read low 1 | locus YDR195W, strain ref2 0.962 | locus YDR297W, strain sur2, active compounds read low 1.01 | locus YDR318W, strain mcm21, active compounds read low 1.02 | locus YDR334W, strain swr1, active compounds read low 0.999 | locus YDR335W, strain msn5, active compounds read low 0.991 | locus YDR388W, active compounds read low 1.02 | locus YDR392W, strain spt3, active compounds read low 0.943 | locus YDR502C, strain sam2, active compounds read low 1 | locus YEL003W, strain gim4, active compounds read low 1 | locus YEL037C, strain rad23, active compounds read low 1.02 | locus YEL061C, strain CIN8 (second series), active compounds read low 0.993 | locus YEL061C, strain CIN8, active compounds read low 1.01 | locus YER015W, strain faa2, active compounds read low 0.969 | locus YER016W, strain bim1, active compounds read low 0.986 | locus YER110C, active compounds read low 1.02 | locus YER111C, strain swi4, active compounds read low 0.986 | locus YER155C, strain BEM2 (second series), active compounds read low 0.98 | locus YER155C, strain BEM2, active compounds read low 1.01 | locus YER167W, strain BCK2, active compounds read low 1 | locus YFR010W, strain ubp6, active compounds read low 1.01 | locus YGL078C, strain dbp3, active compounds read low 1.01 | locus YGL086W, strain mad1, active compounds read low 0.994 | locus YGL167C, strain pmr1, active compounds read low 0.982 | locus YGL173C, strain kem1, active compounds read low 0.993 | locus YGL227W, strain vid30, active compounds read low 0.992 | locus YGL240W, strain doc1, active compounds read low 0.977 | locus YGL248W, strain PDE1, active compounds read low 1.01 | locus YGL253W, strain hxk2, active compounds read low 1 | locus YGR078C, strain PAC10, active compounds read low 1.01 | locus YGR135W, strain pre9, active compounds read low 1.02 | locus YGR252W, strain gcn5, active compounds read low 0.992 | locus YHR013C, strain ard1, active compounds read low 0.953 | locus YHR027C, strain rpn1, active compounds read low 0.988 | locus YHR030C, strain SLT2, active compounds read low 1.01 and 1.06 | locus YHR079C, strain IRE1 (second series), active compounds read low 1.02 | locus YHR079C, strain IRE1, active compounds read low 1.08 | locus YHR094C, strain hxt1, active compounds read low 1.02 | locus YHR129C, strain ARP1, active compounds read low 1.01 | locus YHR142W, strain chs7, active compounds read low 1.01 | locus YHR200W, strain rpn10, active compounds read low 1.02 | locus YIL066C, strain RNR3, active compounds read low 1.01 | locus YIL073C, strain SPO22, active compounds read low 1.04 | locus YIL125W, strain kgd1, active compounds read low 1.02 | locus YIR030C, strain dcg1, active compounds read low 1.03 | locus YJL092W, strain hpr5, active compounds read low 0.993 | locus YJL095W, strain BCK1 (second series), active compounds read low 0.987 | locus YJL095W, strain BCK1, active compounds read low 1.01 and 1.02 | locus YJL115W, strain asf1, active compounds read low 0.987 | locus YJL129C, strain trk1, active compounds read low 1.01 | locus YJL134W, strain LCB3, active compounds read low 1.01 | locus YJL154C, strain vps35, active compounds read low 0.992 | locus YJL164C, strain tpk1, active compounds read low 0.989 | locus YJL166W, strain qcr8, active compounds read low 0.983 | locus YJL168C, strain set2, active compounds read low 1.02 | locus YJL187C, strain SWE1 (second series), active compounds read low 1.01 | locus YJL187C, strain SWE1, active compounds read low 0.984 | locus YJR043C, strain POL32, active compounds read low 1.01
